For 101 molecules, inhibition results are on record in PubChem BioAssay AID1220 (Sanford-Burnham Center for Chemical Genomics, 2008).

The campaign covered roughly 190,000 compounds. About 1,300 (0.68%) were called active. The list comes from a sample in which actives are over-represented; it also holds similar structures and randomly drawn compounds. A number with no mark means an inactive call. Rule as the data show it: active = inhibition above about 50%; inactive = the rest.

The target of this test is Mannose-6-phosphate isomerase (Homo sapiens) (UniProt P34949). Briefly: MPI inhibition at elevated mannose 6-phosphate – biochemical, fluorescence intensity, high mannose 6-phosphate, primary screen (AID 1220). Conditions: recombinant PMI enzyme, coupled fluorescence intensity; at 20 µM; hits give high values.
Chain of Mannose-6-phosphate isomerase (Homo sapiens) (P34949 whole entry, looked up): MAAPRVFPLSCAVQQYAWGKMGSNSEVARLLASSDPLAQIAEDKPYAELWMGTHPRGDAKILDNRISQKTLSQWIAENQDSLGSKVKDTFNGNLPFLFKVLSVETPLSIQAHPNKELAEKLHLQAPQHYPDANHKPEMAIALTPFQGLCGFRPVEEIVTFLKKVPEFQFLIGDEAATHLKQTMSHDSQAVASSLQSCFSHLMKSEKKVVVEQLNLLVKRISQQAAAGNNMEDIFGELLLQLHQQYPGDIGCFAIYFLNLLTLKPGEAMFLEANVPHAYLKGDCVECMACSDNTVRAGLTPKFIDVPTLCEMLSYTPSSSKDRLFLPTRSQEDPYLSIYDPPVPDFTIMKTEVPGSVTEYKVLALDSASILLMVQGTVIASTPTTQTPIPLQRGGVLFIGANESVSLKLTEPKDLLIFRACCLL
The inhibition is the change of the read-out against control, counted positive when it falls. Regarding `CCC(=O)Nc1ccc(Cl)c(NC(=O)c2ccc(Br)o2)c1`, the inhibition was 1.8%.

Take `COc1ccc(Cl)cc1CSc1n[nH]c(C)n1`: the inhibition was 8.9%.

As to `O=S1(=O)Nc2c(ccc3cccnc23)-c2ccccc21`, the inhibition was 69.5% (active).

On to `COC(=O)c1ccc(NC(=S)Nc2ccc(O)cc2)cc1`, for which the inhibition is -3.3%.

Regarding `CCCCn1c(NC(C)=O)c(C#N)c2nc3ccccc3nc21`, the inhibition is 57% (active).

As to `N#Cc1c(NC(=O)c2ccccc2Cl)n(Cc2ccccc2)c2nc3ccccc3nc12`, the inhibition was 32.7%.

Regarding `CN(C)c1ccc(C(CNS(=O)(=O)c2ccc3ccccc3c2)c2c[nH]c3ccccc23)cc1` (stereo unspecified), the inhibition was 13.6%.

With `CCn1c(Cc2ccccc2)nnc1SCC(=O)c1cccc([N+](=O)[O-])c1`, the inhibition was 5.6%.

Consider `CCOc1cc(/C=C2/C(=O)N(c3ccccc3)N=C2C)ccc1OC(=O)c1cccs1`, for which the inhibition is 17%.

As to `CCOC(=O)c1ccc(Cn2cnc3ccccc3c2=O)cc1`, the inhibition is 11.7%.

For the molecule `CCCCC(=O)Nc1cc(OC)c(NC(=O)C2CCCCC2)cc1OC`, the inhibition was 2.5%.

With `S=C(Nc1ccc2c(c1)OCO2)Nc1ccc2c(c1)OCO2`, the inhibition is 62.3% (active).

`OC(CNc1ccccc1)Cn1ccc2ccccc21` (stereo unspecified): the inhibition was 7.5%.

Consider `COc1ccc(C2=COc3ccccc3C(=O)N2)cc1`, for which the inhibition is -6.2%.

Consider `O=[N+]([O-])c1ccc(N2CCCC2)cc1N1CCCC1`, for which the inhibition is 50.2% (active).

`Cc1cc(-c2ccccc2)nc(N(C)N)c1S(C)(=O)=O`: the inhibition was -2.2%.

For `COc1ccc2[nH]c(=O)c(CN(Cc3cccs3)C(=S)Nc3cccc(C)c3)cc2c1`, the inhibition is 5%.

For the molecule `CCOc1cc(N2CCOCC2)c(OCC)cc1NC(=O)CSc1ncccn1`, the inhibition was 50.6% (active).

Consider `COc1ccc(NC(C)C(=O)Nc2cc(C(F)(F)F)ccc2N2CCOCC2)c(OC)c1` (stereo unspecified), for which the inhibition is 24%.

With `COc1ccc(C(=O)C2C(c3ccc(-c4ccccc4[N+](=O)[O-])o3)NC(=O)NC2(O)C(F)(F)F)cc1` (stereo unspecified), the inhibition is 43.4%.

As to `CCCCOC(=O)c1ccc(NC(=S)NC(=O)c2c(Cl)cnn2CC)cc1`, the inhibition is 17.1%.

Turning to `CC(=O)N(C)C1=C(N2CCOCC2)C(=O)c2ccccc2C1=O`, the inhibition was 33.1%.

As to `CCOC(=O)c1c(C)oc2c1c(C(c1ccccc1)N1CCOCC1)c(O)c1ccccc12` (stereo unspecified), the inhibition is 30.5%.

For `CCCCCn1c(=O)[nH]c2c(c1=O)CCC2`, the inhibition was 4.7%.

Regarding `CCOc1cc(C(=O)Nc2ccc3c4c(cccc24)C(=O)N3CC)cc(OCC)c1OCC`, the inhibition is -4.4%.

As to `COc1ccc(OCC(=O)N2CCN(c3cccc(C(F)(F)F)c3)CC2)cc1`, the inhibition is 15.4%.

As to `CCC(=O)Nc1cc(-c2nn3c(C)nnc3s2)ccc1C`, the inhibition is 1.7%.

In the case of `COC(=O)c1sccc1NC(=O)CSc1nnnn1-c1ccccc1F`, the inhibition is 10.3%.

Take `Cc1ccc(S(=O)(=O)Cn2nnnc2C(C)N2CCN(C(=O)c3ccco3)CC2)cc1` (stereo unspecified): the inhibition is 11.7%.

With `Cc1nnc(SCC(=O)c2ccc(C(C)C)cc2)s1`, the inhibition was 7.2%.

As to `C/C=C(\C)CN1CCc2cc(OC)c(OC)cc2C1`, the inhibition was -34.9%.

Regarding `CCC(O)(C#CCN1CCCCC1)CC`, the inhibition is -6.1%.

Regarding `CC(=O)Nc1ccc2nc(NC(=O)COc3ccc([N+](=O)[O-])cc3)sc2c1`, the inhibition was 9.4%.

Turning to `Cc1nn(-c2ccccc2)c(Cl)c1/C=N/NC(=O)c1cccnc1`, the inhibition is -3.1%.

Take `O=C(CNCC1CCCO1)N1CCN(S(=O)(=O)c2ccc3ccccc3c2)CC1` (stereo unspecified): the inhibition was -1.2%.

As to `Cc1cc(=O)n2nc(N3CCC(C(=O)NC4CCCc5ccccc54)CC3)sc2n1` (stereo unspecified), the inhibition is -0.3%.

For the molecule `Cc1ccc(OCC(=O)c2cc(C)n(C)c2C)c([N+](=O)[O-])n1`, the inhibition is 42.3%.

Turning to `Cc1nn(-c2ccccc2)c2c1C1(C(=O)N3c4c(cccc41)C(C)CC3(C)C)C(C#N)=C(N)O2` (stereo unspecified), the inhibition was 21%.

Regarding `c1ccc2c3c(cc(N4CCOCC4)c2c1)OC1(N2CCOCC2)CCCCC1O3` (stereo unspecified), the inhibition is 60.5% (active).

Consider `CSc1ccc(CN2CCN(Cc3ccc([N+](=O)[O-])cc3)CC2)cc1`, for which the inhibition is 4%.

Regarding `CCN1CCN(c2cc(C)c3cc(NC(=S)N4CCOCC4)ccc3n2)CC1`, the inhibition is 13.3%.

With `N#CC1=C(N)OC2=C(C(=O)CCC2)C12CCN(C(=O)OCc1ccccc1)CC2`, the inhibition was -6.7%.

Regarding `C=CCc1cc(/C=N/NC(=O)CSc2nnc(CCCc3ccc(OC)cc3)o2)cc(OC)c1O`, the inhibition is -3.4%.

On to `COc1ccc(C2C(C#N)=C(N)Oc3cc(C)n(CCN4CCOCC4)c(=O)c32)cc1OC` (stereo unspecified), for which the inhibition was -0.4%.

Take `Clc1ccc(OCCSc2ncccn2)cc1`: the inhibition is 11.9%.

Consider `O=C(CSc1nc2ccccc2n1CC(=O)N1CCCC1)NCc1ccc2c(c1)OCO2`, for which the inhibition is -0.8%.

With `COc1ccc(N/C=C\C(=O)c2ccc(C)cc2)cc1OC`, the inhibition was 18.6%.

Regarding `O=C(NC1C=CS(=O)(=O)C1)c1ccccc1` (stereo unspecified), the inhibition is 5.8%.

Take `COc1cc2c(cc1OC)CN(Cc1cc(OC)c(O)c(OC)c1)CC2`: the inhibition was 69.5% (active).

Regarding `OC(COCc1ccc(Cl)cc1)CN1CCN(CC(O)COCc2ccc(Cl)cc2)CC1` (stereo unspecified), the inhibition is -11.7%.

Turning to `O=C(N/N=C/c1cc(Br)c(Br)o1)C(O)c1ccccc1` (stereo unspecified), the inhibition is 5.2%.

For the molecule `CCOC(=O)c1c(C)c(C(=O)NCc2ccccn2)c(C)n1CC`, the inhibition is 12.2%.

As for `COCC(=O)N/N=C/c1c(C)[nH]n(-c2ccccc2)c1=O`, the inhibition is -4.5%.

As to `CNc1nc(-c2ccccc2)cc(C)c1S(C)(=O)=O`, the inhibition was 56% (active).

Turning to `NC(=O)C1=C[C@@H](c2ccccc2)C[C@@H](OCc2ccc(CO)cc2)O1`, the inhibition was 66% (active).

Take `ONc1cccnc1-n1nc(C(F)(F)F)cc1C(F)(F)F`: the inhibition was 67.9% (active).

On to `O=C(O)C1Sc2[nH]c(=O)sc2C2c3ccc(O)cc3OC(=O)C12` (stereo unspecified), for which the inhibition is 55.1% (active).

As for `Cc1cc(NC(=O)CCC(=O)N(CC(=O)NCC2CCCO2)Cc2ccc(F)cc2)no1` (stereo unspecified), the inhibition is -6.3%.

Consider `O=C1C=C(Nc2ccccc2)C(=O)c2ccccc21`, for which the inhibition was 57.5% (active).

Turning to `OCCOCCOc1ccc(-c2nn[nH]n2)cc1`, the inhibition is -12.5%.

`Cc1ccc(C2C(C#N)=C(N)Oc3cc4c(cc32)OCO4)cc1` (stereo unspecified): the inhibition is 0.5%.

On to `CCOc1cc(NC(=S)NCCCN2CCOCC2)c(OCC)cc1NC(=O)c1cccs1`, for which the inhibition is 56.1% (active).

Consider `CCOC(=O)COc1ccccc1/C=C\[N+](=O)[O-]`, for which the inhibition is 0.8%.

For `CCCCn1c(NC(=O)c2ccccc2Cl)c(C#N)c2nc3ccccc3nc21`, the inhibition was 53.7% (active).

In the case of `Cc1cc(C(=O)C(=O)O)c(C)n1-c1ccc(Cl)c(Cl)c1`, the inhibition was -3%.

With `COc1ccc(CNC(=O)C(OC(=O)c2nsc(Cl)c2Cl)C(C)C)cc1` (stereo unspecified), the inhibition was 14.4%.

`CCN(CC)P(=O)(Nc1ccc(C)cc1Br)c1ccc(N(C)C)cc1NC(=O)c1ccco1` (stereo unspecified): the inhibition was 53% (active).

`Oc1cc2c(cc1C(c1ccc(Br)cc1)N1CCCC1)OCO2` (stereo unspecified): the inhibition was 68.1% (active).

As for `COc1cccc(CNc2ccc(S(N)(=O)=O)cc2)c1OC`, the inhibition is -2.8%.

In the case of `Cc1ccc(N=c2ssnc2Cl)cc1`, the inhibition was 49.8%.

On to `C=CCC1(O)C(=O)N2C(=C1C(=O)N1CCOCC1)c1ccccc1CC2(C)C` (stereo unspecified), for which the inhibition is -1.7%.

Turning to `CC(=O)c1cc2c(cc1NC(=O)CCc1ccccc1)OCO2`, the inhibition was 0.5%.

`Cc1ccc(Nc2nc(Nc3ccc(C)cc3)nc(SC3=NCCS3)n2)cc1`: the inhibition was 8.1%.

For the molecule `O=C(/C=C/c1c[nH]c2ccccc12)c1ccccc1`, the inhibition is 52.5% (active).

As to `COc1ccc2c(c1)-c1nc(NC(=O)c3cccs3)sc1CC2`, the inhibition was -22.3%.

Take `COc1cc(C2C(C(C)=O)=C(O)C(=O)N2CCc2c[nH]c3ccccc23)ccc1O` (stereo unspecified): the inhibition is 21.6%.

With `Cc1cc(C)nc(N2N=C(c3ccccc3)CC2=O)n1`, the inhibition is 26.8%.

In the case of `O=C(O)C1=C[C@@H](c2ccc(C(F)(F)F)cc2)C[C@@H](OCc2ccc(CO)cc2)O1`, the inhibition was -0.6%.

As for `Cc1ccc(-n2ncc(C#N)c2/N=C/N2CCOCC2)cc1`, the inhibition was 14.1%.

With `O=C(Nc1ccc(NC(=O)C2CCCN2C(=O)OCc2ccccc2)cc1)c1ccco1` (stereo unspecified), the inhibition is -8.3%.

For `COCCN1CC(=O)N(c2cccc(C)c2C)C(c2ccc(Cl)cc2)C1=O` (stereo unspecified), the inhibition was -1.2%.

Consider `CN(C)C(=O)c1ccc2c(c1)n(C)c(=O)n2C`, for which the inhibition was -6.4%.

As for `O=C(COc1ccc(Cl)cc1)N1CCN(c2ccc([N+](=O)[O-])c(N3CCCCC3)c2)CC1`, the inhibition is 12.2%.

Regarding `Cc1cccc(NC2SC(=O)NC2=O)c1` (stereo unspecified), the inhibition was 0.9%.

As for `CC1CCC/C(=C\Nc2ccc(O)cc2)C1=O` (stereo unspecified), the inhibition was 57.1% (active).

Take `Cc1nnc(C)c2c(C)n(-c3ccccc3N)c(C)c12`: the inhibition is 56.3% (active).

Take `Cc1nc(NC(=O)CSc2nnnn2Cc2ccccc2)sc1C`: the inhibition was 5.5%.

For the molecule `CCCNC(=O)NCCc1c(C)[nH]c2ccccc12`, the inhibition was 0.4%.

With `CCOC(=O)c1c(/N=C/c2cccc(C)c2O)sc2c1CCN(C)C2`, the inhibition was -2.3%.

Take `Cc1ccc(CN2CCN(Cc3cnc(C)[nH]3)CC2CCO)cc1` (stereo unspecified): the inhibition was 2%.

Turning to `CC(C)(C)c1ccc(S(=O)(=O)N2CCCC2C(=O)N2CCOCC2)cc1` (stereo unspecified), the inhibition is 3.5%.

Consider `CCc1ccc(N=c2c([N+](=O)[O-])nn(-c3ccccc3)n2O)cc1`, for which the inhibition was 2.1%.

As for `CC1=CC(C)(C)Nc2ccccc21`, the inhibition was 23.6%.

As for `COc1cc(/C=N/NC(=O)CC2(C)OCCCO2)ccc1OCc1ccc(Cl)cc1Cl`, the inhibition was 51.1% (active).

As for `Cc1nn(-c2ccccc2)c2[nH]c(=O)c(CNCc3ccc4c(c3)OCO4)cc12`, the inhibition is 2.9%.

Take `Cc1cnc(C(=O)N2CCCC(C(=O)c3ccc(C(C)(C)C)cc3)C2)cn1` (stereo unspecified): the inhibition was 5.6%.

As for `COc1cc(C(=O)Oc2cc(C)cc(C)c2)cc(OC)c1OC`, the inhibition was 9.6%.

With `CC(C)(C)N(NC(=O)OCc1ccccc1)C(=O)c1ccccc1`, the inhibition is 2.3%.

With `CCOC(=O)c1cnc2c(C#N)c(C)nn2c1-c1ccccc1`, the inhibition is 3.5%.

Turning to `CCN1C(=O)c2cccc3c(NC(=O)c4ccc(S(=O)(=O)N(C)C)cc4)ccc1c23`, the inhibition was 13.6%.

As for `COc1cccc(C2=NCCc3cc4c(cc32)OCO4)c1OC`, the inhibition was 1.3%.
